# Values without a mark were called inactive. Records with an inconclusive call do not appear. Entries that show only a call come without a potency. Activity calls are given as the source filed them. Unless noted, calls follow the shape of the dose curve; as a rule, active = well fitted curve in the direction sought with a large enough effect in the repeat runs; inconclusive = weak or mixed curves; inactive = no such curve, though single readings can be large; an effect the other way counts as inactive or inconclusive.
# Assays:
# [1] = qHTS assay to identify small molecule antagonists of the estrogen receptor alpha (ER-alpha) signaling pathway using the BG1 cell line in the presence of 0.1 nM 17-beta-estradiol - cell viability counter screen (AID 1259241); also: nearly all actives have a fitted effect of over 40% in size
# Summary of the method: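 VM7Luc4E2 cells (endogenous full-length ER-alpha, 4xERE-luciferase), cultured 5 days in charcoal-stripped serum, exposed to compounds with 0.1 nM 17beta-estradiol (final) for 22 hr at 37C. Viability read in same wells as live-cell protease fluorescence after 30 min.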
# [2] = qHTS assay to identify small molecule antagonists of the androgen receptor (AR) signaling pathway using the MDA cell line in the presence of 0.5 nM R1881 - cell viability counter screen (AID 1259242); also: nearly all actives have a fitted effect of over 45% in size
# Summary of the method: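 Steps: plate MDA-kb2 cells, rest 5 hr at 37C without CO2; pin in compounds in DMSO; add R1881 to 0.5 nM final; incubate 16 hr; add CellTiter-Fluor, 30 min; read fluorescence.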
# [3] = target: Androgen receptor (Homo sapiens) (UniProt P10275); assay: qHTS assay to identify small molecule antagonists of the androgen receptor (AR) signaling pathway using the MDA cell line in the presence of 0.5 nM R1881 (AID 1259243); also: nearly all actives have a fitted effect of over 50% in size; also: potency is read from the fitted curve at half-maximal effect
# Sequence of Androgen receptor (Homo sapiens) (P10275 whole entry, looked up): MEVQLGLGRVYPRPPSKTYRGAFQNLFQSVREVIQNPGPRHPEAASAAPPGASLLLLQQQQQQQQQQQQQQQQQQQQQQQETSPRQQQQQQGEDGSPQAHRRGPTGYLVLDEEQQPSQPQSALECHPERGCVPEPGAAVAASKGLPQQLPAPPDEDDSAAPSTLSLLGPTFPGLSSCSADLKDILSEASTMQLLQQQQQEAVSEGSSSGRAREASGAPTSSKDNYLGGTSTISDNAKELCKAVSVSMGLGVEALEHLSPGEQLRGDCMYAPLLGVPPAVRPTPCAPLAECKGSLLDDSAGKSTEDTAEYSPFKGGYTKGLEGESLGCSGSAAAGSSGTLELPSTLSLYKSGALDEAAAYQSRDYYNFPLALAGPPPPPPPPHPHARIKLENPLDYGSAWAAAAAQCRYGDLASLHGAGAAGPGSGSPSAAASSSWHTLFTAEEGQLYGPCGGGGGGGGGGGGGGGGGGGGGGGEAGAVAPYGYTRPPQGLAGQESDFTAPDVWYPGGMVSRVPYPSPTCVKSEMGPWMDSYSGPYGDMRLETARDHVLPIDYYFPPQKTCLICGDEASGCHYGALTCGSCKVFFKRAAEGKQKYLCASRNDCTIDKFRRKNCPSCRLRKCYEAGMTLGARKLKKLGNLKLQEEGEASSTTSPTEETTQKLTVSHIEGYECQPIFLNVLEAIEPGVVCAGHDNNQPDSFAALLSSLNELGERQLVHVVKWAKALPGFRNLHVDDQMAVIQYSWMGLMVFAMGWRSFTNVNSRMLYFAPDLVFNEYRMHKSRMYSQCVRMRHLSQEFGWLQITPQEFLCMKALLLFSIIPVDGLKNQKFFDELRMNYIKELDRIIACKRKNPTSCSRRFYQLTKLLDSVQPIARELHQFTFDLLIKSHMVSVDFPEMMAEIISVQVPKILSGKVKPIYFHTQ
# Summary of the method: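 Stably transfected MDA-kb2 cells express luciferase from an MMTV promoter bearing both AR and GR response elements. Compounds plus 0.5 nM R1881 (final) were incubated 16 hr at 37C without CO2, then luminescence measured.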
# [4] = target: Estrogen receptor (Homo sapiens) (UniProt P03372); assay: qHTS assay to identify small molecule antagonists of the estrogen receptor alpha (ER-alpha) signaling pathway using the BG1 cell line in the presence of 0.1 nM 17-beta-estradiol (AID 1259244); also: nearly all actives have a fitted effect of over 50% in size
# Sequence of Estrogen receptor (Homo sapiens) (P03372 whole entry, looked up): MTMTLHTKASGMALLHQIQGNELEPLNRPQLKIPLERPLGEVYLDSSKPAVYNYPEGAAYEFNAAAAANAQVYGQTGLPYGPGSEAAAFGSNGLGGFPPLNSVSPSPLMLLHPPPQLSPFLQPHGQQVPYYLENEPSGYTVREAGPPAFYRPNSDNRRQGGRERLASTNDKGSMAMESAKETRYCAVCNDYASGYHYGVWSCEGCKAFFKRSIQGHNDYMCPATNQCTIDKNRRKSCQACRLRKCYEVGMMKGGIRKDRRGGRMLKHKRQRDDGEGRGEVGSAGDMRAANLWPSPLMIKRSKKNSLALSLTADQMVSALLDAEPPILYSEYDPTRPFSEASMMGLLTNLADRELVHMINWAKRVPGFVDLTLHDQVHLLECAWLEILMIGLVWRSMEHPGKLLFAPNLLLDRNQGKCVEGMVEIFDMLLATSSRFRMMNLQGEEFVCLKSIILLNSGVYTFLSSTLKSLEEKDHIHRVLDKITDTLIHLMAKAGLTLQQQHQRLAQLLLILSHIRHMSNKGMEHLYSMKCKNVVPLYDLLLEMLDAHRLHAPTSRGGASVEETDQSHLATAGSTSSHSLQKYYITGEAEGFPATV
# Summary of the method: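 Antagonist mode: compounds in DMSO are pinned onto VM7Luc4E2 reporter cells, 0.1 nM final 17beta-estradiol is added, and after 22 h at 37C luciferase luminescence is measured with ONE-Glo.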
# [5] = qHTS assay to identify small molecule HDAC inhibitors (AID 1259364); also: potency is read from the fitted curve at half-maximal effect;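 also: wild-type HCT-116 cells with endogenous class I/II HDAC activity; nearly all actives have a fitted effect of over 45% in size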
# Summary of the method: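 Cells (HCT-116, wild type) are seeded at 1,500 per well, incubated overnight, treated with compound in DMSO for 2 hr, then developed with HDAC-Glo I/II reagent for 30 min at room temperature.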
# [6] = qHTS assay to identify small molecule HDAC inhibitors - cell viability counter screen (AID 1259365); also: series mostly up to about 92 µM; nearly all actives have a fitted effect of over 50% in size
# Summary of the method: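 Wild-type HCT-116 cells, 1,500/well, cultured overnight, then compound-treated 2 h at 37 C. Viability measured as ATP luminescence with CellTiter-Glo after 30 min at room temperature.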
# [7] = qHTS assay to identify small molecule agonists of the sonic hedgehog signaling (Shh) pathway (AID 1259368; calls by dose curve;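 also: NIH/3T3-derived 3T3Gli1-Luc cells carrying a stable Gli1-driven firefly luciferase reporter; series mostly up to about 92 µM; nearly all actives have a fitted effect of over 15% in size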)
# Summary of the method: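 Cells of a mouse NIH/3T3 clone stably expressing luciferase under the Gli1 transcriptional response element are exposed to test chemicals for 24 hr at 37 C. Pathway activation is detected as a rise in luminescence.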
# [8] = qHTS assay to identify small molecule antagonists of the sonic hedgehog signaling (Shh) pathway (AID 1259369; calls by dose curve; also: nearly all actives have a fitted effect of over 45% in size)
# Summary of the method: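 Cells are plated and held 4hr at 37 C, compounds (DMSO) are pinned in, conditioned medium is added to stimulate the pathway, and after 24hr luciferase reagent is added for 30min before luminescence is read.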
# [9] = target: Estrogen receptor beta (Homo sapiens) (UniProt Q92731); assay: qHTS assay to identify small molecule antagonists of the estrogen receptor beta (ER-beta) signaling pathway (AID 1259378; active = well fitted inhibition curve with a large enough effect in the signal ratio in the repeat runs, not every such curve was filed as active; the % refers to the signal ratio)
# Sequence of Estrogen receptor beta (Homo sapiens) (Q92731 whole entry, looked up): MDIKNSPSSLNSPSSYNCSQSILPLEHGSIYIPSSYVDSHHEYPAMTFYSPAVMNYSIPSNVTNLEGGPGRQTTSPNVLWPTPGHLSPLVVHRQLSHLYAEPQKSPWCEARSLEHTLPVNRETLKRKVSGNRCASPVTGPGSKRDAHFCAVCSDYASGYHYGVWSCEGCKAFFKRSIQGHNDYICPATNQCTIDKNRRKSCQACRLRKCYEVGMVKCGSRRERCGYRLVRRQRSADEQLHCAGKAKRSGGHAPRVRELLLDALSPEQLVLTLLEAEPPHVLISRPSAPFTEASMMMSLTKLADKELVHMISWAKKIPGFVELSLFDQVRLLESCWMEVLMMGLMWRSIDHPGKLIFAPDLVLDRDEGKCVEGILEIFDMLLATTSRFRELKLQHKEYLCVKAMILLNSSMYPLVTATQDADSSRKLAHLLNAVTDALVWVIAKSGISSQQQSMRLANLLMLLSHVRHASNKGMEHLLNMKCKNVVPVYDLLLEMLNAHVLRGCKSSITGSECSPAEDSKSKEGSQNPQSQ
# Summary of the method: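 ER-beta-UAS-bla HEK293T (GripTite) cells in 2% charcoal-stripped FBS medium were preincubated 6 hr at 37C, dosed with compound, then stimulated with 1 nM E2 (final) for 16 hr; beta-lactamase reporter read by B/G FRET fluorescence after 2 hr substrate loading.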
# [10] = qHTS assay to identify small molecule agonists of the androgen receptor (AR) signaling pathway in the presence of an antagonist - cell viability counter screen (AID 1259379); also: nearly all actives have a fitted effect of over 25% in size; also: potency is read from the fitted curve at half-maximal effect
# Summary of the method: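 Cytotoxicity is assessed by CellTiter-Fluor in MDA-kb2 cells carrying an MMTV-driven luciferase reporter. Cells receive 3.0uM nilutamide plus compounds at 15 concentrations and incubate 16 hr at 37C without CO2 before fluorescence reading.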
# [11] = qHTS assay to identify small molecule agonists of the estrogen receptor beta (ER-beta) signaling pathway - cell viability counter screen (AID 1259380); also: nearly all actives have a fitted effect of over 30% in size; also: potency is read from the fitted curve at half-maximal effect
# Summary of the method: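 Cytotoxicity is measured in parallel with the reporter screen: after 16 hr compound exposure at 37C and a 2 hr LiveBLAzer step, CellTiter-Glo is added to the same ER-beta-UAS-bla HEK293T wells and luminescence read after 30 min.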
# [12] = target: Androgen receptor (Homo sapiens) (UniProt P10275); assay: qHTS assay to identify small molecule agonists of the androgen receptor (AR) signaling pathway in the presence of an antagonist (AID 1259381; calls by dose curve; also: nearly all actives have a fitted effect of over 15% in size)
# Summary of the method: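 Agonist-mode confirmation screen: human MDA-kb2 cells stably expressing luciferase under an MMTV promoter bearing AR and GR response elements, co-treated with 3.0uM nilutamide (final). Luminescence measured after 16hr compound incubation.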
# [13] = qHTS assay to identify small molecule antagonists of the estrogen receptor beta (ER-beta) signaling pathway - cell viability counter screen (AID 1259382); also: nearly all actives have a fitted effect of over 55% in size; also: potency is read from the fitted curve at half-maximal effect
# Summary of the method: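 Cytotoxicity counter screen multiplexed with the beta-lactamase antagonist assay: GripTite HEK293T ER-beta-bla cells were treated 16 hr with test chemicals in the presence of 1nM 17-beta-estradiol, and viability was measured by CellTiter-Glo.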
# [14] = target: Estrogen receptor (Homo sapiens) (UniProt P03372); assay: qHTS assay to identify small molecule agonists of the estrogen receptor alpha (ER-alpha) signaling pathway in the presence of an antagonist (AID 1259383; calls by dose curve; also: top concentration of the series differs between compounds; nearly all actives have a fitted effect of over 15% in size)
# Summary of the method: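 Agonist-mode confirmation in the presence of the ER antagonist ICI-182,780 at 10.0nM final. Breast-derived VM7Luc4E2 reporter cells were exposed to compounds for 22hr, and ERE-driven luciferase was quantified by luminescence.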
# [15] = qHTS assay to identify small molecule agonists or antagonists of the thyroid stimulating hormone receptor (TSHR) signaling pathway - wild type cell line counter screen (AID 1259384; calls by dose curve)
# Summary of the method: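 Wild-type HEK293 cells were plated 18 h at 37 C/5% CO2, pin-dosed with compound plus Ro20-1724 medium, held 30 min at room temperature, then given cAMP-d2 and anti-cAMP-cryptate; fluorescence was read after 1 h. Fifteen concentrations, triplicate.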
# [16] = A CellTox Green Cytotoxicity Assay to monitor cytotoxicity in HepG2 cells - 8 hour (AID 1224890); also: nearly all actives have a fitted effect of over 45% in size
# Summary of the method: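 Cells and non-lytic dye reagent are dispensed together (600 HepG2 cells/well) and incubated 5 h before DMSO compound transfer. Kinetic fluorescence is then recorded in the same wells during 40 h at 37 C.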
# [17] = qHTS assay to identify small molecule agonists of the sonic hedgehog signaling (Shh) pathway - cell viability counter screen (AID 1259366); also: nearly all actives have a fitted effect of over 50% in size
# Summary of the method: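 NIH/3T3-derived Gli1-Luc reporter cells, 2,000 per well, received compound after 4 h and were treated about 23 h at 37C. Viability measured in the same wells by CellTiter-Fluor fluorescence after 1 h.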
# [18] = qHTS assay to identify small molecule antagonists of the sonic hedgehog signaling (Shh) pathway - cell viability counter screen (AID 1259367); also: nearly all actives have a fitted effect of over 55% in size
# Summary of the method: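 Cytotoxicity was assessed in parallel with Shh reporter activity by measuring live-cell protease fluorescence (CellTiter-Fluor) in NIH/3T3 cells stably carrying Gli1-Luc, treated with compound under conditioned medium stimulation for 23 hr plus 1 hr reagent incubation.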
# [19] = target: Estrogen receptor beta (Homo sapiens) (UniProt Q92731); assay: qHTS assay to identify small molecule agonists of the estrogen receptor beta (ER-beta) signaling pathway (AID 1259377; active = well fitted activation curve with a large enough effect in the signal ratio in the repeat runs, not every such curve was filed as active; the % refers to the signal ratio)
# Summary of the method: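 ER-beta-UAS-bla HEK293T cells in medium with 2% charcoal-stripped FBS were exposed to compounds for 16 h at 37C. Beta-lactamase reporter activity was read as fluorescence after 2 h with LiveBLAzer B/G FRET substrate at room temperature.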
# [20] = qHTS assay to identify small molecule phospholipidosis (PLD) inducers (AID 1259344; active = well fitted curve in the direction sought with a large enough effect; an effect the other way counts as inactive or inconclusive)
# Summary of the method: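 Cells (HepG2, 900 per well) attach for 4 h, receive LipidTOX Red and compound together, incubate 24 h at 37 C, are fixed 30 min with paraformaldehyde/Hoechst, then imaged at one site per well.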
SMILES,Potency [1],Potency [2],Potency [3],Potency [4],Potency [5],Potency [6],Potency [7],Potency [8],Potency [9],Potency [10],Potency [11],Potency [12],Potency [13],Potency [14],Potency [15],Potency [16],Potency [17],Potency [18],Potency [19],Potency [20]
CCC(CO)(CO)CO,inactive,inactive,inactive,inactive,inactive,inactive,inactive,inactive,inactive,inactive,inactive,inactive,inactive,inactive,inactive,–,–,–,–,–
CC(C)(C)CCCCCCOC(=O)c1ccccc1C(=O)OCCCCCCC(C)(C)C,inactive,–,–,inactive,inactive,inactive,inactive,inactive,–,inactive,inactive,–,inactive,inactive,inactive,inactive,inactive,inactive,–,–
Cc1cc([N+](=O)[O-])ccc1N,–,–,–,inactive,inactive,inactive,inactive,inactive,inactive,53.8 µM (active),inactive,–,inactive,inactive,inactive,–,–,–,inactive,–
O=C(NC(Cc1cc(=O)[nH]c2ccccc12)C(=O)O)c1ccc(Cl)cc1 (centres undefined),inactive,inactive,–,inactive,inactive,inactive,inactive,inactive,–,inactive,–,–,inactive,inactive,inactive,–,inactive,inactive,–,inactive
CS(=O)(=O)c1ccc([C@@H](C[C@H]2CCC(=O)C2)C(=O)Nc2cnccn2)cc1Cl,–,inactive,–,inactive,inactive,inactive,inactive,inactive,inactive,inactive,inactive,–,–,inactive,inactive,–,–,inactive,inactive,–
CC(CCc1ccc(O)cc1)NCCc1ccc(O)c(O)c1 (centres undefined),inactive,inactive,–,inactive,inactive,inactive,inactive,inactive,–,inactive,inactive,–,inactive,inactive,inactive,–,inactive,inactive,–,inactive
NC(=O)c1ccccc1[N+](=O)[O-],inactive,inactive,–,inactive,inactive,inactive,inactive,inactive,inactive,inactive,inactive,–,–,inactive,inactive,–,inactive,inactive,–,–
O=C1CC[C@@H](C(=O)O)N1,inactive,–,inactive,–,inactive,inactive,inactive,inactive,–,inactive,inactive,inactive,inactive,–,inactive,–,inactive,inactive,–,inactive
CN(C)CC/C=C1\c2ccccc2Sc2ccc(Cl)cc21,inactive,–,29.8 µM (active),inactive,inactive,inactive,inactive,–,–,29.8 µM (active),23.7 µM (active),inactive,18.8 µM (active),inactive,inactive,–,–,–,–,–
COC(CC(C)CCCC(C)(C)O)OC (centres undefined),inactive,inactive,–,–,inactive,inactive,inactive,inactive,–,inactive,inactive,–,inactive,–,inactive,–,inactive,inactive,–,–
CC(C)CC(O)CC(C)C,inactive,inactive,–,inactive,inactive,inactive,inactive,inactive,–,inactive,inactive,–,inactive,inactive,inactive,–,inactive,inactive,–,–
COc1ccc(-c2cc(=S)ss2)cc1,–,inactive,–,inactive,11.9 µM (active),inactive,inactive,inactive,–,–,inactive,–,inactive,–,inactive,–,–,inactive,inactive,inactive
COc1ccc(C2C(=O)c3ccccc3C2=O)cc1,inactive,inactive,–,inactive,23.7 µM (active),inactive,inactive,inactive,inactive,inactive,inactive,–,inactive,inactive,–,–,–,–,inactive,inactive
CC(=O)NNC(C)=O,inactive,inactive,–,inactive,inactive,inactive,inactive,inactive,–,inactive,inactive,–,inactive,inactive,inactive,–,inactive,–,–,–
O=C(O)c1cc(Cl)cc(Cl)c1O,inactive,inactive,inactive,–,–,inactive,inactive,–,–,inactive,–,inactive,inactive,–,inactive,–,–,inactive,inactive,–
CCCCCCCC/C=C/C(=O)O,inactive,inactive,–,–,inactive,inactive,inactive,inactive,–,inactive,–,–,–,–,inactive,–,inactive,inactive,–,–
CCCCCCC(O)CCOC(C)=O (centres undefined),inactive,–,–,inactive,inactive,inactive,inactive,inactive,inactive,inactive,inactive,–,inactive,inactive,inactive,–,–,inactive,inactive,–
CCN(CC)CCOc1ccccc1C(=O)CCc1ccccc1,inactive,inactive,–,inactive,inactive,inactive,inactive,–,–,inactive,21.1 µM (active),–,–,inactive,inactive,–,inactive,inactive,inactive,inactive
Oc1ccc2c(c1)Cc1ccccc1-2,inactive,inactive,–,inactive,inactive,inactive,inactive,–,–,inactive,–,–,inactive,–,inactive,–,inactive,inactive,–,–
CC(C)N=C=NC(C)C,inactive,inactive,–,inactive,inactive,inactive,inactive,–,–,inactive,–,–,inactive,inactive,–,–,inactive,inactive,–,–

# Source: PubChem BioAssay (Tox21)
